# Data as given in the supplement of paper PMC9135407.
# Where “and” joins values, the source holds several entries; their conditions need not be identical. Equal values may be shown once. Where a name gives a salt, the structure may show the parent alone. Among all 5,800 compounds or so, about 620 (11%) showed activity. The list comes from a sample in which actives are over-represented; it also holds similar structures and randomly drawn compounds. A number with no mark means an inactive call.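 Rule for the calls: active = score above a cut-off or among the top three wells of a plate; in these data no inactive exceeds 0.85.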
# Test system: primary human hepatic stellate cells (donor 1)
# Assay: scaled lipid accumulation score (0 = DMSO-like, 1 = nortriptyline-like); higher = stronger HSC inactivation (lipid re-accumulation), active = hit call of the paper
# Conditions: 48 h
# [1] = library stock concentration: 10 mM
# [2] = library stock concentration: 3.33 mM
# [3] = library stock concentration: 1 mM
# [4] = library stock concentration: 80 uM
# [5] = library stock concentration: 400 uM
# [6] = library stock concentration: 2 mM
compound,measurement,setting,value
CC(C)[C@@H]1NC(=O)[C@H](Cc2ccccc2)NC(=O)[C@@H](CC(=O)O)NC(=O)CNC(=O)[C@H](CCCN=C(N)N)NC1=O [Cyclo [Arg-Gly-Asp-D-Phe-Val]],scaled lipid accumulation score,library stock concentration: 8.7 mM,≤ -0.003
CN[C@H]1CC[C@@H](c2ccc(Cl)c(Cl)c2)c2ccccc21 [Sertraline hydrochloride],scaled lipid accumulation score,library stock concentration: 5.8 mM,0.777
same,scaled lipid accumulation score,[1],≤ -0.055 and 0.281 and 0.318
CN[C@H]1CC[C@@H](c2ccc(Cl)c(Cl)c2)c2ccccc21 [Sertraline] [listing 1 of 2 here],scaled lipid accumulation score,,1.23 (active)
CN[C@H]1CC[C@@H](c2ccc(Cl)c(Cl)c2)c2ccccc21 [Sertraline HCl],scaled lipid accumulation score,[2],0.103
same,scaled lipid accumulation score,[1],0.033
CN[C@H]1CC[C@@H](c2ccc(Cl)c(Cl)c2)c2ccccc21 [Sertraline] [listing 2 of 2 here],scaled lipid accumulation score,[1],0.147 and 0.63
CC(C)[C@H](NC(=O)CNC(=O)OC(C)(C)C)C(=O)N[C@H](C=O)C(C)C,scaled lipid accumulation score,library stock concentration: 14 mM,0.022
COC(=O)[C@H]1[C@H]2C[C@@H]3c4[nH]c5cc(OC)ccc5c4CCN3C[C@H]2C[C@@H](OC(=O)c2cc(OC)c(OC)c(OC)c2)[C@@H]1OC [Reserpine] [listing 1 of 3 here],scaled lipid accumulation score,[1],1.18 (active)
CCOC(=O)Oc1c(OC)cc(C(=O)O[C@@H]2C[C@@H]3CN4CCc5c([nH]c6cc(OC)ccc56)[C@H]4C[C@@H]3[C@H](C(=O)OC)[C@H]2OC)cc1OC [Syrosingopine],scaled lipid accumulation score,,0.248
COC(=O)[C@H]1[C@H]2C[C@@H]3c4[nH]c5cc(OC)ccc5c4CCN3C[C@H]2C[C@@H](OC(=O)c2cc(OC)c(OC)c(OC)c2)[C@@H]1OC [Reserpine] [listing 2 of 3 here],scaled lipid accumulation score,[1],0.944 (active)
COC(=O)[C@H]1[C@H]2C[C@@H]3c4[nH]c5cc(OC)ccc5c4CCN3C[C@H]2C[C@@H](OC(=O)/C=C/c2cc(OC)c(OC)c(OC)c2)[C@@H]1OC [Rescinnamin],scaled lipid accumulation score,,0.478
COC(=O)[C@H]1[C@H]2C[C@@H]3c4[nH]c5cc(OC)ccc5c4CCN3C[C@H]2C[C@@H](OC(=O)c2cc(OC)c(OC)c(OC)c2)[C@@H]1OC [Reserpine] [listing 3 of 3 here],scaled lipid accumulation score,,≤ 0
same,scaled lipid accumulation score,[1],0.574 and 0.771
COc1ccc2c3c([nH]c2c1)[C@H]1C[C@H]2[C@H](C[C@@H](O)[C@H](OC)[C@H]2C(=O)O)CN1CC3 [Reserpinic acid hydrochloride],scaled lipid accumulation score,,≤ 0
CC1/C=C/C=C/C=C/C=C/C=C/C=C/C=C/C(OC2O[C@H](C)[C@@H](O)[C@H](N)[C@@H]2O)CC(O)C(C(=O)O)C(O)CC(=O)CC(O)CC(O)CC(O)CC(=O)CCCC(=O)CC(=O)OC1C(C)CC(C)C(O)CC(=O)c1ccc(N)cc1 (stereo partly specified),scaled lipid accumulation score,[1],≤ 0
CCN(CC)CC1CCCCN1CC(=O)N1c2ccccc2C(=O)Nc2cccnc21 (stereo unspecified),scaled lipid accumulation score,[1],≤ 0 and ≤ -0.006
CCCCC/C=C\CC1OC1C/C=C\C/C=C\CCCC(=O)O (stereo unspecified),scaled lipid accumulation score,library stock concentration: 100 uM,≤ -0.021
O=C(O)CCC/C=C\C[C@@H]1[C@@H](/C=C/[C@@H](O)COc2ccccc2)[C@H](O)C[C@@H]1O [16-phenoxy tetranor Prostaglandin F2.alpha.],scaled lipid accumulation score,[3],≤ 0
CCN1CCN(c2ccc(Nc3cc(N(C)C(=O)Nc4c(Cl)c(OC)cc(OC)c4Cl)ncn3)cc2)CC1,scaled lipid accumulation score,[4],≤ -0.009
same,scaled lipid accumulation score,[5],≤ -0.009
same,scaled lipid accumulation score,[6],0.01
same,scaled lipid accumulation score,[1],0.291
COc1ccc(-c2cc3nccn3c(Nc3ncccc3C(N)=O)n2)cc1OC,scaled lipid accumulation score,[4],0.088
same,scaled lipid accumulation score,[5],≤ -0.009
same,scaled lipid accumulation score,[6],0.133
same,scaled lipid accumulation score,[1],0.349
CCC[C@H](Nc1nc(-c2ccc(NC(=O)NCC)c(OC)c2)ncc1C)c1cccnc1 [CYT997 (Lexibulin)],scaled lipid accumulation score,[2],0.682
same,scaled lipid accumulation score,[1],0.758
C[N+](C)(C)CCO.[Cl-] [Choline chloride],scaled lipid accumulation score,[1],≤ -0.027
same,scaled lipid accumulation score,library stock concentration: 14.3 mM,≤ 0
C[N+](C)(C)CCO.[Cl-] [Choline Chloride],scaled lipid accumulation score,[2],≤ 0
same,scaled lipid accumulation score,[1],0.043
N#CC(=Cc1ccc2[nH]ccc2c1)C(N)=C(C#N)C#N,scaled lipid accumulation score,library stock concentration: 19.3 mM,0.606
COc1ccc(C2=N[C@@H](c3ccc(Cl)cc3)[C@@H](c3ccc(Cl)cc3)N2C(=O)N2CCNC(=O)C2)c(OC(C)C)c1 [Nutlin-3],scaled lipid accumulation score,[2],0.168
same,scaled lipid accumulation score,[1],0.829
COc1ccc(C2=NC(c3ccc(Cl)cc3)C(c3ccc(Cl)cc3)N2C(=O)N2CCNC(=O)C2)c(OC(C)C)c1 (stereo unspecified) [Nutlin-3a],scaled lipid accumulation score,[2],0.207
COc1ccc(C2=N[C@@H](c3ccc(Cl)cc3)[C@H](c3ccc(Cl)cc3)N2C(=O)N2CCNC(=O)C2)c(OC(C)C)c1 [Nutlin-3a],scaled lipid accumulation score,[1],0.954 (active)
COc1ccc(C2=N[C@@H](c3ccc(Cl)cc3)[C@@H](c3ccc(Cl)cc3)N2C(=O)N2CCNC(=O)C2)c(OC(C)C)c1,scaled lipid accumulation score,[3],≤ 0
COc1ccc(C2=NC(c3ccc(Cl)cc3)C(c3ccc(Cl)cc3)N2C(=O)N2CCNC(=O)C2)c(OC(C)C)c1 (stereo unspecified) [Nutlin-3b],scaled lipid accumulation score,[2],≤ -0.009
same,scaled lipid accumulation score,[1],≤ 0
CCCCCCCCCCCCCCCCCCOCC(O)COP(=O)([O-])OCC[N+](C)(C)C (stereo unspecified),scaled lipid accumulation score,[3],≤ 0
CCCCCCCCCCCCCCCCCC(=O)OCC [Stearic Acid ethyl ester],scaled lipid accumulation score,[3],≤ 0
O=C(NCCN1CCOCC1)c1ccc(Cl)cc1 [Moclobemide],scaled lipid accumulation score,,0.059
same,scaled lipid accumulation score,[1],0.047
c1ccc2c(c1)CCCc1cc(NCCN3CCOCC3)nnc1-2,scaled lipid accumulation score,,0.038
O=C(NCCN1CCOCC1)c1ccc(Cl)cc1 [4-Chloro-N-(2-morpholin-4-yl-ethyl)-benzamide],scaled lipid accumulation score,[1],≤ 0
O=C1C(Cl)=C(NCCN2CCOCC2)C(=O)c2ncccc21,scaled lipid accumulation score,[1],1.04 (active)
O=C(NCCN1CCOCC1)c1ccc(Cl)cc1,scaled lipid accumulation score,[2],≤ 0
same,scaled lipid accumulation score,[1],≤ 0
CN1Cc2sccc2C(c2ccc(O)c(O)c2)C1 (stereo unspecified),scaled lipid accumulation score,[1],0.005
